Here are results for 15 compounds from PubChem BioAssay (EPA / NIEHS).

Read-out in test [1]: Decorin, DCN (gene 1634)
Briefly: BSK_MyoF_Decorin: BioMAP Diversity Plus: MyoF Assay for Decorin Biomarker Activity (AID 2284265). The settings on record: primary human lung fibroblasts. Put shortly: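 Human lung fibroblast cultures were dosed for 24 h, and decorin was then measured by ELISA. Parallel cultures were stained with sulforhodamine B for total protein as a cytotoxicity check. Gain of signal was fitted relative to DMSO.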

Test [2] is described as follows: BSK_MyoF_SRB: Viability Assessment in the BioMAP Diversity Plus: MyoF Assay (AID 2284267).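 Further: total protein by SRB absorbance in parallel cultures as cytotoxicity measure; cells assessed 24 h after compound addition.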 The note with it: primary human lung fibroblasts. Put shortly: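 Lung fibroblast cultures, 24 h post-dose; fix 10% TCA, stain 0.1% SRB, read 560 nm. Signal = total protein as cytotoxicity measure; fitted relative to DMSO negative control.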
Read-out in test [3]: Matrix Metallopeptidase 1 (MMP1), MMP1 (gene 4312)
Description: BSK_MyoF_MMP1: BioMAP Diversity Plus: MyoF Assay for Matrix Metallopeptidase 1 (MMP1) Biomarker Activity (AID 2284268). The note with it: primary human lung fibroblasts. The essentials: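 Human lung fibroblast primary cells; MMP1 measured by ELISA 24 h after dosing, fitted in the positive direction relative to DMSO. Parallel SRB staining (0.1%, after 10% TCA fixation, 560 nm) assesses overt cytotoxicity.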

Read-out in test [4]: TIMP metallopeptidase inhibitor 1 (TIMP1), TIMP1 (gene 7076)
Description: BSK_MyoF_TIMP1: BioMAP Diversity Plus: MyoF Assay for TIMP metallopeptidase inhibitor 1 (TIMP1) Biomarker Activity (AID 2284269). The settings on record: primary human lung fibroblasts. Put shortly: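 ELISA quantified TIMP-1 levels after 24 h dosing of primary human lung fibroblasts, with DMSO as baseline. Parallel SRB total protein staining (0.1% SRB after TCA fixation, 560 nm) flagged overt cytotoxicity.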

Read-out in test [5]: KRT18 (gene 3875)
Description: BSK_BF4T_Keratin818: BioMAP Diversity Plus: BF4T Assay for Keratin 818 Biomarker Activity (AID 2284266). The settings on record: primary human bronchial epithelial cells with fibroblasts. Put shortly: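 Keratin 8/18 levels quantified by ELISA after 24 h chemical treatment of bronchial epithelial cell/dermal fibroblast co-cultures, fitted in positive direction relative to DMSO. Parallel SRB staining tracks overt cytotoxicity.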

Read-out in test [6]: Matrix Metallopeptidase 1 (MMP1), MMP1 (gene 4312)
Description: BSK_BF4T_MMP1: BioMAP Diversity Plus: BF4T Assay for Matrix Metallopeptidase 1 (MMP1) Biomarker Activity (AID 2284270). The note with it: primary human bronchial epithelial cells with fibroblasts. Here is the method:
BSK_BF4T is a cell-based, multiplexed-readout assay that uses bronchial epithelial cells and dermal fibroblasts, a human vascular primary cell, with measurements taken at 24 hours after chemical dosing in a microplate: 96-well plate.BSK_BF4T_MMP1 is an assay component measured in the BSK_BF4T assay. It measures MMP-1 antibody related to regulation of gene expression using ELISA technology.Data from the assay component BSK_BF4T_MMP1 was analyzed at the endpoint, BSK_BF4T_MMP1, in the positive analysis fitting direction relative to DMSO as the negative control and baseline of activity. Using a type of binding reporter, gain or loss-of-signal activity can be used to understand protein changes. To generalize the intended target to other relatable targets, this assay endpoint is annotated to the 'protease' intended target family, where the subfamily is 'matrix metalloproteinase'.
The levels of cell surface (or secreted, indicated by the prefix "s") biomarker endpoints were measured by ELISA. Overt cytotoxicity to cells in confluent adherent cultures (all systems other than the BT system) was assessed by measuring total protein levels using sulforhodamine B (SRB) staining in parallel cultures at the time of biomarker measurements, indicated as SRB endpoints. For proliferation assays for adherent cell types, individual cell types are cultured at sub-confluence and relative cell numbers quantified by SRB staining at time points optimized for each system (48 h: 3C and CASM3C systems; 72 h: BT and HDF3CGF systems; 96 h: SAg system). SRB was performed by staining cells with 0.1% SRB after fixation with 10% TCA and reading wells at 560 nm.Viability and proliferation of PBMC (T cells) was quantified by Alamar Blue reduction for the SAg and BT systems. For PBMC viability (referred to as PBMC Cytotoxicity within the assay endpoint names), cells were plated (75,000/well in a 96-well plate) and then chemical samples added for 1 h before addition of activators, SEB and TSST-1 (20 ng/mL final concentration each). Cells were incubated for 90 h. Then, Alamar Blue (20 uL/well) (Invitrogen, Cat DAL1100) was added for 6 h, and the plates were read with a fluorescence microplate reader at 546/580 nm (excitation/emission). For PBMC proliferation, cells were plated and activated as above but incubated for only 16 h prior to addition of Alamar Blue. Plates were read after 6 h.

Read-out in test [7]: Matrix Metallopeptidase 3 (MMP3), MMP3 (gene 4314)
Description: BSK_BF4T_MMP3: BioMAP Diversity Plus: BF4T Assay for Matrix Metallopeptidase 3 (MMP3) Biomarker Activity (AID 2284271). The settings on record: primary human bronchial epithelial cells with fibroblasts. Put shortly:
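MMP-3 level read by ELISA after 24 h chemical exposure of bronchial epithelial cell/dermal fibroblast co-cultures, fitted upward relative to DMSO. Parallel cultures stained with 0.1% SRB after TCA fixation gauge overt cytotoxicity.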

Read-out in test [8]: Tissue plasminogen activator (tPA), PLAT (gene 5327)
Briefly: BSK_BF4T_tPA: BioMAP Diversity Plus: BF4T Assay for Tissue plasminogen activator (tPA) Biomarker Activity (AID 2284272). The note with it: primary human bronchial epithelial cells with fibroblasts. The essentials:
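tPA level quantified by ELISA at 24 h post-treatment in bronchial epithelial/dermal fibroblast co-cultures, gain of signal scored against DMSO baseline. Parallel cultures stained with 0.1% SRB (560 nm) to flag overt cytotoxicity.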

Read-out in test [9]: Plasminogen Activator Inhibitor-1 (PAI1), SERPINE1 (gene 5054)
Description: BSK_BF4T_PAI1: BioMAP Diversity Plus: BF4T Assay for Plasminogen Activator Inhibitor-1 (PAI1) Biomarker Activity (AID 2284273). The note with it: primary human bronchial epithelial cells with fibroblasts. Put shortly: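 PAI-1 levels quantified by ELISA 24 h post-dosing in bronchial epithelial cell plus dermal fibroblast cultures. Signal gain referenced to DMSO baseline. Sulforhodamine B total-protein staining of parallel wells checked cytotoxicity.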

Test [10] can be described thus: BSK_BF4T_SRB: Viability Assessment in the BioMAP Diversity Plus: BF4T Assay (AID 2284274). The settings on record: primary human bronchial epithelial cells with fibroblasts. The essentials: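 Cytotoxicity measured as total protein: cells fixed with 10% TCA, stained with 0.1% SRB, read at 560 nm. Bronchial epithelial/dermal fibroblast co-culture, 24 h after dosing, with positive-direction fitting relative to DMSO.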

Molecules are shown by their SMILES. Values joined by “and” are separate entries in the source; they are usually repeats but may differ in a detail not shown here. Identical values can stand only once. The source holds several records for some structures; these can differ, active in one and inactive in another. Active and inactive are the calls of the source. How the source made its calls: active means hit-call score of the fitted dose curve at least 0.9, where 1 is the maximum; inactive means score below 0.9.

For the compound `CC(=O)CCC=C(C)CCC=C(C)C`, the outcome in [1], in test [2], in [3] and in test [4] was inactive.

With `OCC(F)(OC(F)(F)C(F)(OC(F)(F)C(F)(F)C(F)(F)F)C(F)(F)F)C(F)(F)F` (stereo not given), the outcome in test [1], in [5], in [3], in test [4], in test [6] and in test [7] was inactive. The result in test [8], in [9] and in test [10] was inactive. In addition, the AC50 in test [2] is 2.54 µM (active) and 3.33 µM (active); in test [8] it was 4.28 µM (active).

Regarding `CC1(C)[C@H](C=C(Cl)Cl)[C@H]1C(=O)OCc1cccc(Oc2ccccc2)c1`, the outcome in test [1], in test [2], in [3] and in test [4] was inactive.

With `O=S1(=O)CC(Cl)(Cl)C(Cl)(Cl)C1`, the result in test [1] was inactive. Further, the AC50 was 2.14 µM (active) in [2], 3.45 µM (active) in [3] and 3.94 µM (active) in [4].

Turning to `COc1ccccc1NC(=O)CC(C)=O`, the outcome in test [1], in test [2], in test [3] and in test [4] was inactive.

`CCC(=O)OCC=Cc1ccccc1`: the result in [1], in test [2], in test [3] and in [4] was inactive.

As for `c1ccc(Sc2ccccc2)cc1`, the concentration at half-maximal activity (AC50) in test [1] was 36.5 µM (active); in test [2], 34.8 µM (active); in [3] it was 30.8 µM (active); in test [4], 32.3 µM (active).

As for `c1ccc2c(c1)-c1ccc3ccc4cccc5cc-2c1c3c45`, the result in test [1], in test [2] and in [4] was inactive. Moreover, in test [3], the AC50 was 1.33 µM (active).

Consider `C=C(C)C(=O)OCCC(F)(F)C(F)(F)C(F)(F)C(F)(F)C(F)(F)C(F)(F)C(F)(F)C(F)(F)F`, for which the result in test [1], in test [5], in test [2], in test [3], in test [4] and in test [6] was inactive. Also, the result in test [7], in test [8], in test [9] and in [10] was inactive.

As for `CC(C)(C)c1cccc(O)c1`, the outcome in test [1], in test [2], in test [3] and in test [4] was inactive.

In the case of `O=C1OC2(c3ccc(O)cc3Oc3cc(O)ccc32)c2ccccc21`, the outcome in [1], in test [2], in test [3] and in [4] was inactive.

`O=S(=O)(O)C(F)(F)C(F)(F)OC(F)(F)C(F)(F)F`: the outcome in [1], in [5], in test [2], in test [3], in test [4] and in test [6] was inactive. Further, the result in [7], in test [8], in test [9] and in test [10] was inactive. In addition, the AC50 in [7] was 36.9 µM (active).

For the compound `C=C1CC/C=C(\C)CC[C@@H]2[C@@H]1CC2(C)C`, the AC50 was 31 µM (active) in test [1], 28.8 µM (active) in test [2], 9.66 µM (active) in test [3] and 34.6 µM (active) in test [4].

In the case of `CC(=O)OCC=C(C)CCC=C(C)CCC=C(C)C`, the result in [1], in test [2], in test [3] and in test [4] was inactive.

Consider `CCCCCCCCCC(=O)OCC`, for which the result in test [1], in test [2], in test [3] and in test [4] was inactive.
